Pf apPOL inh: Pf-apPOL inhibitors, biochemical, fluorescence | Recombinant Pf-apPOL, molecular beacon fluorescence, 1.5 h | inhibition, % at 10 µM | hit rate 0.25% among 210,000
mHTT CaM bind: mutant huntingtin-calmodulin interaction inhibitors – biochemical, AlphaScreen, primary screen. AlphaScreen His-mHTT/GST-CaM binding, luminescence. inhibition, % at 15 µM. hit rate 3.6% among 190,000
Each line names hits and unclear results; the compound was inactive in the other large screens; ! = not active in a repeat. Rows were chosen to be rich in hits. Some 3.5% of all compounds tested hit in one or more screens of this group. Rule as the data show it: active = inhibition above about 50%; inactive = the rest.

CCOCCCNC(=O)C1CCN(Cc2cc3ccccc3n2Cc2ccccc2)CC1	mHTT CaM bind 76
CC(C)c1ccc(CN2CC(C(=O)Nc3ccccc3)CC2=O)cc1 (centres undefined)	none
COc1ccc(C2CC(c3ccc(Cl)c(Cl)c3)Nc3nc(N)nn32)cc1OC (centres undefined)	none
O=C(O)c1cccc(N=Cc2cc(Br)cc(Cl)c2O)c1	none
CCOc1ccc(NC(=O)c2ccc(S(=O)(=O)N3CCCCC3)cc2)cc1	none
COc1ccc(C2C(C(=O)N(C)c3ccc(Cl)cc3)CC(=O)N2c2ccc(OC)cc2)cc1 (centres undefined)	mHTT CaM bind 87
COc1ccc(/C=C2/SC(c3ccccc3)=NC2=O)cc1	none
N#C/C(=C\c1ccc(Br)cc1)c1nc(C2CC2)cs1	none
O=C(O)CCCNC(=O)/C(=C\c1ccc2c(c1)OCO2)NC(=O)c1ccco1	none
Cc1ccc(-c2csc(Nc3ccc(F)cc3)n2)cc1C	none
COc1ccc(C2/C=C\CN(CC3CCCCC3)CC(=O)N2Cc2ccc(F)cc2)cc1 (centres undefined)	none
N#CC1=C(N)Oc2n[nH]c(-c3ccccc3)c2C12c1ccccc1-c1ccccc12	mHTT CaM bind 90
COc1ccc(-c2nnc(NC(=O)CN3C(=O)c4ccccc4C3=O)o2)c(OC)c1	mHTT CaM bind 52
CC(C)(C)C(=O)N1CCN(Cc2ccc3c(c2)OCO3)CC1	none (no result: mHTT CaM bind)
CCC(=O)N1CCc2sc(C(=O)NC3CCCC3)cc2C1	none
COc1ccc(CNC(=O)c2nc(C)n(C3CCN(C(C)=O)CC3)c2C)cc1	none
Cc1ccc2[nH]cc(CCN3CC(C(=O)Nc4ccc(C)c(Cl)c4)CC3=O)c2c1 (centres undefined)	mHTT CaM bind 85.8
COc1ccc(NC(=O)CSc2nc3ccccc3o2)c([N+](=O)[O-])c1	none
CC1CCN(c2nnc(C(=O)NCc3ccccn3)c3ccccc23)CC1	none
COc1cccc(C(=O)NCC(C)NC(=O)c2cccc(OC)c2)c1 (centres undefined)	none
CN(CC(=O)Nc1nc(-c2ccco2)cs1)c1nc2ccccc2s1	mHTT CaM bind 77.0
OC(CN1CCCCC1)Cn1c2ccc(Br)cc2c2cc(Br)ccc21 (centres undefined)	none (no result: mHTT CaM bind)
O=C(c1ccc(N2CCC3(CC2)OCCO3)c([N+](=O)[O-])c1)N1CCN(c2ccccn2)CC1	none
COc1ccc(Nc2nc(Cl)nc(Nc3ccc(OC)c(OC)c3)n2)cc1OC	none
COc1ccc(OC)c(N2C(=O)CC(Sc3nc4ccccc4s3)C2=O)c1 (centres undefined)	mHTT CaM bind 51!
Cc1cc(N2CCCCC2)nc2ccc(NC(=O)/C=C/c3cccs3)cc12	none
COc1cc(/C=C2\C(=O)NN(c3ccc(C)c(C)c3)C2=O)cc(OC)c1OC	none
O=[N+]([O-])c1ccc(N2CCOCC2)cc1OCCOc1ccccc1	none
O=C(Cc1csc(NC(=O)c2cccs2)n1)NO	Pf apPOL inh 72
CN1C(=C(O)c2ccccc2)C(=O)c2ccccc2S1(=O)=O	none
Cc1cc(=O)[nH]c(-n2nc(-c3ccccc3)cc2NC(=O)CCSc2ccccc2)n1	none
Cc1ccccc1Nc1nccc(C2CCCN(C(=O)c3ccco3)C2)n1 (centres undefined)	none
COc1cccc(C2Sc3ccccc3NC3=C2C(=O)c2ccccc23)c1 (centres undefined)	mHTT CaM bind 76
Cc1nc(-c2cnccn2)nc2c1CCC(=O)N2CCC1=CCCCC1	none
N#CC1=C(N)Oc2n[nH]c(-c3cccs3)c2C1c1ccc([N+](=O)[O-])s1 (centres undefined)	mHTT CaM bind 55.0
O=C(NCc1ccccc1)C1CC(=O)N(CCc2ccccc2)C1 (centres undefined)	none
Cc1ccccc1CNC(=O)c1ccn2c(-c3ccc(F)cc3)nnc2c1	none
N#CCCN(C(=O)c1sc2ccccc2c1Cl)c1ccccc1	none
O=C(Nc1ccc2c(c1)OCCO2)C1CC(=O)N(CCc2c[nH]c3ccc(F)cc23)C1 (centres undefined)	none
COc1ccc(S(=O)(=O)Nc2ccc(S(=O)(=O)Nc3cc(C)ccc3C)cc2)cc1OC	none
CCOc1cc(C2Nc3cc(C)c(C)cc3NC3=C2C(=O)CC(C)(C)C3)cc(Cl)c1O (centres undefined)	mHTT CaM bind 53.0
COc1cc(Cl)cc(/C=C2\C(=O)NN(c3ccc(C)c(C)c3)C2=O)c1O	none
O=C(c1cccnc1)N1CCC(c2nc(-c3ccccc3)no2)C1 (centres undefined)	none
CCc1ccc(C2CC(c3ccccc3Cl)n3nc(N)nc3N2)cc1 (centres undefined)	none
CC1CCN(Cc2cc([N+](=O)[O-])c(O)c3ncccc23)CC1	mHTT CaM bind 100
CC(=O)Nc1ccc2c(c1)C(N1CCC(C)CC1)=Nc1ccccc1O2	none
Cc1ccc(C2=N/C(=C\c3ccc(Br)cc3)C(=O)O2)cc1[N+](=O)[O-]	none
Cc1nc(NCCNC(=O)c2cccc(C(F)(F)F)c2)cc(N2CCCC2)n1	none
Cn1c(CNC(=O)C2CCc3nc(N4CCCC4)ncc3C2)nc2ccccc21 (centres undefined)	none
O=C1c2ccc(-c3nc4ccccc4o3)cc2C(=O)N1c1ccc([N+](=O)[O-])cc1	none
CCOC(=O)C(C#N)=Cc1ccc(N2CCCC2)c([N+](=O)[O-])c1	none (no result: mHTT CaM bind)
Cc1ccc(C)c(NC(=O)C2CCN(c3c(C#N)cnc4ccccc34)CC2)c1	none
O=C(Cc1cccs1)N1CCN(c2ncnc3c2nnn3Cc2ccccc2)CC1	none
C[C@H]1[C@@H](NC(=O)c2ccc(Cl)c(C(F)(F)F)c2)CC[C@@]23CCCN2C(=O)CCC[C@@H]13	none
Nc1ccc(Nc2ccc([N+](=O)[O-])cc2S(=O)(=O)O)cc1	mHTT CaM bind 52
O=C(Cc1ccccc1Cl)NC1CC(O)C(CO)C1 (centres undefined)	none
OCCn1c(-c2ccc(I)cc2)csc1=Nc1ccccc1	mHTT CaM bind 66
Clc1ccc(Cc2nc(-c3cccc(-c4ccn[nH]4)c3)no2)cc1	mHTT CaM bind 91
Cc1noc(C2(NC(=O)c3ccc(Br)cc3)CCCCC2)n1	none
COc1cc(C(CCN2CCCCC2)c2c(OC)cc(OC)c3c(-c4ccccc4)cc(=O)oc23)cc(OC)c1OC (centres undefined)	mHTT CaM bind 67
O=C(Cc1c(F)cccc1Cl)N1CCC2(C1)Nc1cccnc1NC2=NC1CCCC1 (centres undefined)	none
O=[N+]([O-])c1cc([N+](=O)[O-])c2oc(-c3ccccc3)c(Br)c2c1O	mHTT CaM bind 96
O=C1C2=C(Nc3ccccc3SC2c2cccs2)c2ccccc21 (centres undefined)	mHTT CaM bind 73
Cn1ccc2c(N3CCCCCC3)cc3c(c21)C1CCC3C1 (centres undefined)	mHTT CaM bind 63
COc1cc(NC(=O)C=Cc2ccccc2Cl)cc(OC)c1OC	none (no result: mHTT CaM bind)
OC(CSCc1cccc(C(F)(F)F)c1)C(O)CSCc1cccc(C(F)(F)F)c1 (centres undefined)	mHTT CaM bind 100 (no result: Pf apPOL inh)
CC(C)NC(=O)c1ccccc1NC(=O)CN(c1cccc([N+](=O)[O-])c1)S(C)(=O)=O	none
CCOc1ccc(NC(=O)N2CCOc3ccc(Cl)cc32)cc1	none
COc1ccc(OC)c(C=C2Oc3c(ccc4c3CN(CCN3CCOCC3)CO4)C2=O)c1	mHTT CaM bind 54
O=C1NN(c2ccc(Cl)c(Cl)c2)C(=O)/C1=C/c1ccc(O)c(O)c1	mHTT CaM bind 73.0
